Most compounds without a hit are left out; they make up all but 2.4% or so of the library.
SENP8 block-1 = human SENP8 protease inhibitors, primary screen, biochemical, fluorescence, Nedd8 protein substrate, uHTS; Sentrin-specific protease 8 (Homo sapiens), Q96LD8; recombinant SENP8; inhibition, % at 20 µM; 0.64% of 360,000 active; AID 602440, 2012; in the data active means inhibition mostly above about 40%, no sharp cut-off; inactive means mostly below about 27%
Target sequence (Q96LD8 whole entry, looked up): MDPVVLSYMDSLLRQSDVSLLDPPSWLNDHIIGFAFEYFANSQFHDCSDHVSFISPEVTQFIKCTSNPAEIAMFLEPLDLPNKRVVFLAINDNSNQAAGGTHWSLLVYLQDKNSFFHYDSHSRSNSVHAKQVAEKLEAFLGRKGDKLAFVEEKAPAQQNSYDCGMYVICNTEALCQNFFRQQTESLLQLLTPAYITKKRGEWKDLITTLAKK
SENP7 block = SENP7 protease inhibitors, primary screen, biochemical, luminescence, uHTS; recombinant SENP7, Z-RLRGG-aminoluciferin luminescence, 40 min; inhibition, % at 5 µM; 1.5% of 330,000 active; AID 434973, 2010;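 active means inhibition above about 50% at the single test dose, limit read from the data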
Target sequence (Q9BQF6 706-1050 limits assumed): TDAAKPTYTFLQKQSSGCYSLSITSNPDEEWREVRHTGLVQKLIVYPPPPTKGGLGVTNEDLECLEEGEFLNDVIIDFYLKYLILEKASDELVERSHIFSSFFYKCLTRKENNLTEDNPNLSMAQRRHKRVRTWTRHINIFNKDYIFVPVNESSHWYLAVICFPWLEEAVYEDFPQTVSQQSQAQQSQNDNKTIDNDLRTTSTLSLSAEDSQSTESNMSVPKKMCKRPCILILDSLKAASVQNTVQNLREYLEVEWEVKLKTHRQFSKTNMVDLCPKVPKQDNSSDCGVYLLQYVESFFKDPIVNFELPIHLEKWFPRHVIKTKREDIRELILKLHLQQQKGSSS
Platelet DG rel = inhibitors of platelet dense granule secretion, primary screen, cell-based, MLPCN, human platelets; human platelet-rich plasma, SFLLRN dense granule ATP release, luminescence; inhibition, %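 (compounds screened at 7.5 µM in platelet-rich plasma)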; 0.22% of 300,000 active; AID 1663, 2009;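 active means mean replicate score, as percent of positive control, at or above 50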
SENP8 block-2 = SENP8 protease inhibitors, primary screen, biochemical, luminescence; Sentrin-specific protease 8 (Homo sapiens), Q96LD8; purified SENP8, Z-RLRGG-aminoluciferin cleavage; inhibition, % at 10 µM; 1.2% of 330,000 active; in the data active means inhibition above about 50%
SENP6 inh = SENP6 protease inhibitors, primary screen, biochemical, luminescence, uHTS. Sentrin-specific protease 6 (Homo sapiens), Q9GZR1. Recombinant SENP6 catalytic domain, aminoluciferin luminescence. inhibition, % at 10 µM. 1.8% of 330,000 active. AID 2599, 2010;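 active means inhibition above about 50% at the single tested dose, limit read from the data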
SENP8 confirm = SENP8 protease inhibitors, retest, confirmation, biochemical, luminescence, single concentration; shares compounds with SENP7 block; Recombinant SENP8, Z-RLRGG-aminoluciferin luminescence, 60 min; inhibition, % at 12.5 µM; 40% of 6,200 active; AID 488912, 2010;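 active means mean inhibition across replicates above about 50%, limit read from the data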
SENP6 confirm = SENP6 protease inhibitors, confirmation, biochemical, luminescence, single concentration; 58% of 6,200 active; AID 488915, 2010; recombinant SENP6, Z-RLRGG-aminoluciferin luminescence; inhibition, % at 12.5 µM; shares compounds with SENP7 block
SENP7 confirm = SENP7 protease inhibitors, retest, confirmation, biochemical, luminescence, single concentration; recombinant SENP7, Z-RLRGG-aminoluciferin luminescence, 40 min; shares compounds with SENP7 block; 69% of 6,200 active; inhibition, % at 12.5 µM
Casp3 select = caspase-3 protease inhibitors, confirmation, selectivity assay for SENP inhibitor project, biochemical, single concentration | shares compounds with SENP7 block | purified caspase-3, Z-DEVD-aminoluciferin luminescence, 60 min | inhibition, % at 12.5 µM | 60% of 6,200 active | AID 488918, 2010;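 active means mean inhibition above about 50%, limit read from the data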
SENP luc ctr = luminescence interference (SENP counter-screen) | AID 488919 | 39% of 6,200 active | inhibition, % at 12.5 µM | Pre-incubated SENP8/Z-RLRGG-aminoluciferin, luciferase luminescence interference | shares compounds with SENP7 block;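 active means mean inhibition above about 50% when retested at one dose, limit read from the data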
Numbers stand for hits; n = inactive; u = inconclusive; x = no result shown.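 How the source made its calls, unless noted: active means mean inhibition above about 50% in the one-dose retest (limit read from the data); inactive means the rest.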

SMILES	SENP8 block-1	SENP7 block	Platelet DG rel	SENP8 block-2	SENP6 inh	SENP8 confirm	SENP6 confirm	SENP7 confirm	Casp3 select	SENP luc ctr
O=C(COC(=O)c1cccc(S(=O)(=O)N2CCc3ccccc3C2)c1)NCc1ccco1	n	n	n	n	n	x	x	x	x	x
Oc1ccccc1-c1cc(-c2ccco2)[nH]n1	n	n	n	n	n	x	x	x	x	x
CN(C)c1ccc(N=Cc2nc(-c3ccccc3)oc2OC(=O)c2cccc(Br)c2)cc1	n	n	n	n	78.4	n	n	n	n	n
Nc1ccccc1C#Cc1ccc([N+](=O)[O-])cc1	n	n	n	n	62	n	n	81	n	n
COc1ccc(-c2nc3ccccc3c(=O)[nH]2)cc1	n	61	n	n	52	n	n	77	n	n
COc1ccc(NC(=O)N2CCC(CO)(CC3CCCCO3)CC2)c(OC)c1 (stereo not given)	n	n	n	n	n	x	x	x	x	x
Cc1cc(N)ccc1-n1nc2ccccc2n1	n	n	n	n	n	x	x	x	x	x
O=[N+]([O-])c1cccc(CSc2nc3ccccc3[nH]2)c1	n	n	n	n	n	x	x	x	x	x
COc1cccc(NC(=O)c2ccc(NC(=O)C(C)(C)C)cc2)c1	n	72	n	n	73	71	66	86	82	70
CCS(=O)(=O)N1Cc2cc(C(=O)N(C)C)nc(-c3cccc(-c4ccc(F)cc4)c3)c2[C@@H]1CCO	n	x	x	x	x	x	x	x	x	x
COc1ccccc1CC(=O)NNC(=O)CN(C)S(=O)(=O)c1ccc(Cl)cc1	n	n	u	n	n	x	x	x	x	x
O=C(Nc1nc2ccsc2c(=O)s1)c1ccco1	n	77	n	53	72	79	72	94	n	77
Nc1nc(-c2nc3ccccc3[nH]2)cs1	n	n	n	n	52	n	n	72	78	58
COc1ccc(NS(=O)(=O)c2cn(C)cn2)cc1Cl	n	n	n	n	n	x	x	x	x	x
COC(=O)c1sc(NC(=O)c2ccc(C)o2)nc1C	n	n	u	n	n	x	x	x	x	x
COc1cccc(NC(=O)c2ccc(NCCCN3CC(C)CC(C)C3)c([N+](=O)[O-])c2)c1 (stereo not given)	n	x	n	x	x	x	x	x	x	x
CCN1CCN(C(=O)CSc2cc(=O)n(C)c3ccccc23)CC1	n	90	n	n	n	n	n	n	n	n
COc1ccccc1N1CCN(/N=C\c2ccccc2)CC1	n	n	n	n	n	x	x	x	x	x
CN1CCN(c2ccc(NC(=O)c3cccs3)cc2)CC1	n	n	n	n	54	n	n	72	82	n
CC(NC(=O)C(=O)NCCc1c[nH]c2ccccc12)c1ccccc1 (stereo not given)	n	n	x	n	n	x	x	x	x	x
c1ccc(-c2ncc3c(ccc4ccccc43)n2)cc1	n	90	n	n	68	n	n	n	n	n
CC(C)N(C(=O)Nc1ccc2nsnc2c1)C(C)C	x	95	n	97	98	83	89	75	n	n
Cc1ccc(NC(=O)COC(=O)Cc2ccc(Br)cc2)cc1S(=O)(=O)N1CCOCC1	n	n	x	n	n	x	x	x	x	x
Cc1ccc(-c2nn(Cc3ccccc3)cc2/C=C/C(=O)O)cc1	n	n	n	n	n	x	x	x	x	x
O=C(NC(=O)c1ccccc1)Nc1ccc(Cl)cn1	n	72	n	n	n	n	n	n	n	n
SMILES	SENP8 block-1	SENP7 block	Platelet DG rel	SENP8 block-2	SENP6 inh	SENP8 confirm	SENP6 confirm	SENP7 confirm	Casp3 select	SENP luc ctr
COc1cccc(C(=O)Nc2ccc3nc4n(c(=O)c3c2)CCCC4)c1	n	n	n	n	53	n	n	71	73	n
CC(=O)c1sc(-c2ccc(Cl)cc2)cc1N	n	n	n	n	n	x	x	x	x	x
COc1ccc2nc(NC(=O)c3ccccc3F)sc2c1	n	93	n	83	87	75	85	98	87	n
CC(OC(=O)c1ccccc1Nc1ccc(SC(F)F)cc1)C(N)=O (stereo not given)	n	n	n	n	n	x	x	x	x	x
CC(=O)c1cccc(OCc2cc(C(=O)NCc3nc(C)c(C)s3)no2)c1	n	n	n	n	n	x	x	x	x	x
C/C(=N\OC(=O)c1ccc(Cl)cc1)c1sc(-c2ccccc2)nc1C	n	n	n	n	n	x	x	x	x	x
O=C(CSc1nc2ncc(Cl)cc2[nH]1)N1CCC(Cc2ccccc2)CC1	n	n	x	n	n	x	x	x	x	x
Clc1ccccc1/C=C/c1nc(-c2ccccn2)no1	n	100	u	95	96	99	100	103	98	74
O=C(N/C(=C\c1ccco1)C(=O)N1CCOCC1)c1ccccc1Cl	n	n	n	n	n	x	x	x	x	x
c1csc(-c2nc3ccccc3[nH]2)c1	n	n	x	n	53	n	n	69	66	n
CCOc1ccc(-c2nc(-c3cccnc3)no2)cc1	n	94.8	n	85.1	72.5	n	73.0	90.6	74.4	n
CCS(=O)(=O)c1ncc(Cl)c(C(=O)Nc2ccc(S(=O)(=O)N3CCC(C)CC3)cc2)n1	n	n	n	n	n	x	x	x	x	x
COc1ccccc1C(=O)COC(=O)c1ccccc1O	n	n	n	n	n	x	x	x	x	x
COc1ccccc1C(=O)O/N=C(\N)c1ccccn1	n	n	n	n	53	n	n	58	74	54
Cc1ccsc1/C=C1\Oc2cc(OCC(=O)c3ccccc3)ccc2C1=O	n	n	n	n	60	n	n	n	n	n
CCOc1ccc(S(=O)(=O)NCCC(=O)N2CC=C(c3ccccc3)CC2)cc1	n	n	x	n	n	x	x	x	x	x
Nc1ccc2nc(-c3ccccc3)[nH]c2c1	n	n	n	n	70	61	65	89	90	76
NC(=O)COC(=O)c1ccccc1Nc1ccc(SC(F)F)cc1	n	n	n	n	64	61	60	77	n	69
Cc1cc(N2CCCCC2C)nc(-c2ccccc2O)n1 (stereo not given)	n	n	n	n	n	x	x	x	x	x
C[C@@H]1CN([C@H](C)CO)C(=O)c2cc(NS(=O)(=O)c3cn(C)cn3)ccc2O[C@@H]1CN(C)S(C)(=O)=O	n	n	x	n	n	x	x	x	x	x
